This is a sample that favours compounds with a hit; in the whole collection about 2.8% have one here.
SNCA expr inh: Primary qHTS assay for inhibitors of alpha-synuclein gene (SNCA) expression. HEK-293 SNCA-luciferase knock-in, luminescence, 24 h. 140,000 compounds, 0.17% hits. Potency, µM (doses to about 57.2 µM), most hits filed as inhibitors; also: nearly all actives have a fitted effect of over 45% in size
IP6K1 inhibitor: Primary qHTS assay for small molecule inhibitors of Inositol hexaphosphate kinase 1 (IP6K1). Inositol hexakisphosphate kinase 1 (Homo sapiens), Q92551. IP6K1 kinase, ADP-Glo luminescence, 2 h; stronger effect = lower value. activity change, % (series mostly up to about 58 µM). 140,000 compounds, 0.81% hits. AID 1645851, 2021; in the data active = activity change below about -25%
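ADP-Glo luminescence measures ADP made by human IP6K1 during a 2 h RT reaction with ATP/IP6 (mix at 1.3 mM/130 uM); top library doses 57.5 and 19.1 uM final.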
HEK293 viab: GF-AFC viability counterscreen for inhibitors of alpha-synuclein gene (SNCA) expression | HEK-293-SNCA-luc viability, GF-AFC fluorescence, 24 h | Potency, µM (series often up to 57.1 µM), hits mostly cytotoxic | AID 1671193, 2021 | 150,000 compounds, 0.12% hits; also: nearly all actives have a fitted effect of over 30% in size
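HEK-293-SNCA-luc cells (1500/well) plated 24 h, then exposed 24 h to a dilution series; GF-AFC added 30 min at 37C, fluorescence 405/540 nm; normalised to medium-only and DMSO wells, Hill fit.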
KDM5B inhibitor: Primary screen for KDM5B Histone Demethylases FDH-coupled qHTS | Lysine-specific demethylase 5B (Homo sapiens), Q9UGL1 | KDM5B demethylase, FDH-coupled NADH fluorescence (FDH is formaldehyde dehydrogenase) | Potency, µM (titrated, usually from 57.7 µM), usual class: inhibitors | 220,000 compounds, 2.6% hits | AID 1347165, 2019; also: nearly all actives have a fitted effect of over 70% in size
Target sequence (Q9UGL1 whole entry, looked up): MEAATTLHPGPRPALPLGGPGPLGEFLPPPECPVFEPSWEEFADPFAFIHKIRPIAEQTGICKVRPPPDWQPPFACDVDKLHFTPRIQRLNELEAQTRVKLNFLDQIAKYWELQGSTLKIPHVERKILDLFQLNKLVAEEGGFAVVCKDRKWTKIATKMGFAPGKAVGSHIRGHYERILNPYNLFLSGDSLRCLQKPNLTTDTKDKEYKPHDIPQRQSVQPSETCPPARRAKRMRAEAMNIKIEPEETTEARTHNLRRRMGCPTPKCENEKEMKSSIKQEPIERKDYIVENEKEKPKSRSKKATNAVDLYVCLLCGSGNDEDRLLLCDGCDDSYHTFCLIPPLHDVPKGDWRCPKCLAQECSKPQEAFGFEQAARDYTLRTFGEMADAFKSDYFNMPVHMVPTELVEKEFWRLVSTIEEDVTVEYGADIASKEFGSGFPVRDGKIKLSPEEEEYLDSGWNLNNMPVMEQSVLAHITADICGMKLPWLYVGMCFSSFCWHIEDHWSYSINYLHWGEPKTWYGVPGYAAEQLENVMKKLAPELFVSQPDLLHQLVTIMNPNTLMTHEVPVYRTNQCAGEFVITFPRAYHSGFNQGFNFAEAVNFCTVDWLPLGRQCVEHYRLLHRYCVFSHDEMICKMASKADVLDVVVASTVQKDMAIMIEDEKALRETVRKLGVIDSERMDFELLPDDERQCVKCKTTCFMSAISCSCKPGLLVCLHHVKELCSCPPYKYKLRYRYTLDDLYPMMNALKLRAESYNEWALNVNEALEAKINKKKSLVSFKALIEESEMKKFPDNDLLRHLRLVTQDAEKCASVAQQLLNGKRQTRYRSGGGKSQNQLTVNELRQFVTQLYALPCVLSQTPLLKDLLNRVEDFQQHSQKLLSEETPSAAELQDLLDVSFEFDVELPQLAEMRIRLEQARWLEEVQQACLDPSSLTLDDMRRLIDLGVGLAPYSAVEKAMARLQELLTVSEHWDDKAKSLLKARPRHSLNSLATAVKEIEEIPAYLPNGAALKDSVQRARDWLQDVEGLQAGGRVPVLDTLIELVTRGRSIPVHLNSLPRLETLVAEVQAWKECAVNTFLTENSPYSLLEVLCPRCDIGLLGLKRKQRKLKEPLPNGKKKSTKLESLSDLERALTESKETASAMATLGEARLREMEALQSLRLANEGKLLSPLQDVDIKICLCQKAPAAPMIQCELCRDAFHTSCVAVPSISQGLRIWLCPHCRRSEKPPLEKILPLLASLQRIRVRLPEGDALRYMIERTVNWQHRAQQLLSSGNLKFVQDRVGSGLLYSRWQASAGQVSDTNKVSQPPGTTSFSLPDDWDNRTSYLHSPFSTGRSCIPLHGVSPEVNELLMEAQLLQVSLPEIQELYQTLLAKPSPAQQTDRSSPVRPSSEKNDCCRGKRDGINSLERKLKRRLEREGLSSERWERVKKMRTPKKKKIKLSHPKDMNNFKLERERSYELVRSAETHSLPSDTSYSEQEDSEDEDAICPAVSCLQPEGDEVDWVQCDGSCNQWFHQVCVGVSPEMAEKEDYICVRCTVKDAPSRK
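Inhibition is measured as reduced NADH fluorescence generation from FDH coupling to formaldehyde release. Truncated KDM5BΔAP at 200 nM final acts on H3K4me3 peptide (12.5 µM in substrate mix) in pH 7.5 HEPES buffer with Tween-20, 30 min, room temperature.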
Each line names hits and unclear results; the compound was inactive in the other large screens. Unless noted, calls follow the shape of the dose curve; as a rule, active = well fitted curve in the direction sought with a large enough effect; inconclusive = small, poorly fitted or top-dose-only effect, or another doubt; inactive = no such curve, though single readings can be large; an effect the other way counts as inactive or inconclusive.

CN(C)C(=O)c1nc(C(C)(C)C)c2ccccn12	KDM5B inhibitor 112µM
N#Cc1cccnc1NCCNC(=O)c1cnc(-c2ccccc2)nc1	none (no result: SNCA expr inh, IP6K1 inhibitor, HEK293 viab)
CC1=C(CO)C(=O)O[C@@H]([C@@H](C)[C@H]2CC[C@H]3[C@@H]4C[C@H]5O[C@]56[C@@H](O)C=CC(=O)[C@]6(C)[C@@H]4CC[C@]23C)C1	SNCA expr inh 3.04µM, HEK293 viab 6.81µM (no result: IP6K1 inhibitor, KDM5B inhibitor)
COc1cccc(-c2nc(-c3c(C)noc3C)cc3cc(C)oc23)c1	KDM5B inhibitor 35µM
O=C(NCCc1ccc(Cl)cc1)c1nc(-c2cccc(C(F)(F)F)c2)c2ccccn12	KDM5B inhibitor 25µM
CCOc1ccc(C2Cn3nnc(-c4nc(-c5ccccc5)no4)c3CO2)cc1 (stereo unspecified)	KDM5B inhibitor 28µM
CC1=C[C@@H](CNc2ccccn2)[C@H](C(C)C)C[C@H]1Cc1nnc(-c2cncn2C)o1	SNCA expr inh inconclusive, KDM5B inhibitor 35µM
CCCc1noc(-c2nc(-c3ccc(OC)c(OC)c3)no2)n1	none
CO[C@H]1[C@H](NC(=O)c2cc3ccccc3[nH]2)c2ccccc2C12CCNCC2	KDM5B inhibitor 22.4µM
CN(C)C[C@@H]1CN(c2ncccn2)C[C@H]1NS(=O)(=O)c1cccs1	KDM5B inhibitor inconclusive
CC(C)(CC(=O)O)CC(=O)N[C@H]1C[C@H]2C(=O)Nc3ccc(-c4cccs4)cc3C(=O)N2C1	KDM5B inhibitor inconclusive
COc1ccc(C(=O)N2CCC(N3C(=O)[C@H](OC)[C@@H]3c3ccncc3)CC2)c(OC)c1	none
CN1CCNc2cc(-c3ccc(N4CCOCC4)cc3)ncc2C1	KDM5B inhibitor 28µM
COc1ccc(Nc2cc3c(nc2OC)nc(CCc2ccccc2)n3C)cn1	KDM5B inhibitor 17.8µM
COc1cccc(C(=O)NCc2nnc3c(-c4nc(C)no4)cccn23)c1	KDM5B inhibitor 28.2µM
CCc1ccc(N2CC(c3noc(-c4cnccn4)n3)CC2=O)cc1 (stereo unspecified)	none
NC(=O)c1cccc(-c2cc3c(cn2)CN(Cc2ccccc2)CCN3)c1	KDM5B inhibitor 31.6µM
OCC1(CC2CC2)CCCN(c2nc(-c3ccccc3)no2)C1 (stereo unspecified)	none
O=C([C@@H]1C[C@H](Oc2ccccc2)CN1C(=O)c1cc2ccccc2[nH]1)N1CCCC1	KDM5B inhibitor 25µM
CNc1nc(N2C[C@H]3CN(CCO)C[C@@]3(C(=O)O)C2)nc2c1CCC2	KDM5B inhibitor inconclusive
COCCN1Cc2ccc(NCC(C)C)nc2C(C)(C(=O)Nc2ccncc2)C1 (stereo unspecified)	KDM5B inhibitor 28µM
COCc1ncc(C)n1CCNC(=O)c1ccc(C)[nH]c1=O	KDM5B inhibitor 22µM
O=C(/C=C/c1ccc(O)cc1)c1ccc(-c2ccccc2)cc1	none (no result: SNCA expr inh, IP6K1 inhibitor, HEK293 viab)
Cn1nc(C2CCCN2)c2c(C(=O)NCC(F)(F)F)cc(C3CC3)nc21 (stereo unspecified)	KDM5B inhibitor 79.4µM
COCC(=O)N[C@H]1C[C@H]2C(=O)Nc3ccc(-c4cccs4)cc3C(=O)N2C1	KDM5B inhibitor 35µM
O=C(Nc1cccc(F)c1)N1Cc2[nH]cnc2C[C@H]1c1nc(-c2ccc3c(c2)OCO3)no1	SNCA expr inh inconclusive, KDM5B inhibitor inconclusive
CCc1cccc(C)c1Nc1c(-c2cccc(O)c2)nc2cnccn12	HEK293 viab inconclusive, KDM5B inhibitor inconclusive
O=[S+]1([O-])NCC2(CCCN(Cc3cccc(C(F)(F)F)c3)C2)Oc2ncccc21 (stereo unspecified)	none
CC1(C(=O)N2CCN(c3ccccn3)CC2)CCOCC1	KDM5B inhibitor 112µM
COc1ccc(-c2nc3cnccn3c2NCCC(=O)N2CCCCCC2)cc1	HEK293 viab inconclusive, KDM5B inhibitor 28µM
Cc1ccc(C(O)Cn2ccn3nc(-c4ccc(F)cc4)cc3c2=O)cc1C (stereo unspecified)	none
COc1cccc(CN2CCCC(O)(CN3CCC(C)CC3)C2=O)c1 (stereo unspecified)	none
O=C(c1nc(-c2ccc(Cl)cc2)c2ccccn12)N1CCN(c2ncccn2)CC1	KDM5B inhibitor 25µM
COc1ccc2cc1Nc1ccc(cc1)C[C@H](NCc1ccc3c(c1)CCO3)C(=O)N(C)[C@H](C(=O)NCCC(C)C)C2	HEK293 viab inconclusive
Fc1ccc(-c2csc3ncnc(Sc4nnc(C5CC5)o4)c23)cc1	none (no result: SNCA expr inh, IP6K1 inhibitor, HEK293 viab)
Cc1nc2scc(CC(=O)NCc3ccco3)n2c(=O)c1-c1cc(C)n(-c2cc(F)ccc2F)n1	KDM5B inhibitor 25µM
O=C(c1ccc(F)cc1)N1CCC2(CC1)CCN(CCc1ccccc1)c1ccccc1O2	KDM5B inhibitor inconclusive
C#CCNC(=O)c1nc(-c2ccc(Cl)cc2)c2cnccn12	KDM5B inhibitor 40µM
CCc1cccc(OCCOC(=O)c2cc(C)nc3ccccc23)c1	none (no result: SNCA expr inh, IP6K1 inhibitor, HEK293 viab)
CCOc1ccccc1-c1noc(-c2nnn3c2COC(c2cccc(OC)c2)C3)n1 (stereo unspecified)	none
C[C@@H]1CN(C(=O)c2cc(-c3ccco3)nc3c(Cl)cccc23)C[C@]1(C)O	none
c1csc(-c2nc3ccncc3[nH]2)c1	KDM5B inhibitor 31.6µM
O=C(c1ccc2[nH]ccc2c1)N1CCCN(c2cc(-c3ccc(Br)cc3)[nH]n2)CC1	SNCA expr inh inconclusive
O=C(CC1CCCC1)N1CC[C@@]2(O)CCN(Cc3ccccn3)C[C@H]2C1	KDM5B inhibitor 25.1µM
Cc1ccc(C(=O)N2CCC(OC3CCN(C)CC3)CC2)s1	none
CCCCNC(=O)Cc1csc2nc(C)c(-c3cc(C)n(-c4cccc(C)c4C)n3)c(=O)n12	HEK293 viab inconclusive, KDM5B inhibitor 28µM
O=C1NCC2(CCCN(C(=O)c3cn[nH]c3-n3cnnn3)C2)O1 (stereo unspecified)	none
Cc1noc(-c2cccc(F)c2)c1C(=O)NCCCc1ccccc1	none
CCCNC(=O)N1CCN2C(=O)c3cc(-c4ccccc4F)ccc3NC(=O)[C@@H]2C1	KDM5B inhibitor inconclusive
N#Cc1cccnc1N1CCN(Cc2cn(-c3ccccc3)nn2)CC1	KDM5B inhibitor 22.4µM
CC(=O)N1CCC[C@@]2(CCN(c3ncccn3)C2)C1	none (no result: IP6K1 inhibitor, KDM5B inhibitor)
CC1(C(=O)NCc2ccncc2)CCCc2cnc(NCc3ccccc3)nc21 (stereo unspecified)	KDM5B inhibitor 35.5µM
COc1ccc(-c2nonc2NC(=O)c2oc3ccc(F)cc3c2C)cc1	none (no result: SNCA expr inh, IP6K1 inhibitor, HEK293 viab)
Cc1nc(CC(=O)NCc2ccc3[nH]c(-c4ccc(F)cc4)c(C)c3c2)cs1	KDM5B inhibitor 32µM
CCCN(C)C(=O)Cc1ccc(N(Cc2ccccc2)C(=O)c2ccco2)cc1	none
CS(=O)(=O)c1ccc(OC[C@H]2C[C@@H](NC(=O)C3CCOCC3)[C@H](O)[C@@H]2O)cc1	KDM5B inhibitor 31.6µM
CN(C)C[C@@H]1CN(Cc2ccccn2)C[C@H]1NC(=O)c1ccc(Cl)cc1	none
COc1ccc(-c2cc(C(=O)NC3CC3)c3c(C4CCNC4)nn(C)c3n2)cc1 (stereo unspecified)	KDM5B inhibitor 79µM
O=C(Nc1ccc(Cl)cc1)c1n[nH]c(=O)c2ccccc12	none (no result: SNCA expr inh, IP6K1 inhibitor, HEK293 viab)
CC(C)c1ccc(CC(=O)N2CCCc3ncc(C(=O)Nc4cccc(C(F)(F)F)c4)cc32)cc1	KDM5B inhibitor 25µM
COc1ccc2c(c1)CCCN2C1CNC1	KDM5B inhibitor 126µM
Cc1ccc(C(=O)NCc2nnc3ccc(-c4ccc(Cl)cc4)nn23)s1	SNCA expr inh inconclusive, KDM5B inhibitor 15.8µM
CC(C)OCc1ccc(CNC(=O)CNC(=O)C2CCCC2)cc1	none (no result: SNCA expr inh, IP6K1 inhibitor, HEK293 viab)
CNC(=O)Cn1nc(C(=O)N2CCC3(CC2)[C@H](O)C[C@@H]3O)cc1C	none
O=C(NCc1ccc(N2CCOCC2)cc1)c1cccc2c1CCN2C(=O)c1ccccc1	none
